Test results as given in PubChem BioAssay AID1508600 (Functional Genomics Laboratory (NCATS/FGL), 2020).
The whole screen tested about 53,000 sequences, of which about 3,700 (7%) were called active.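 Rule for the calls: active = gene knockdowns whose robust z-score for IL-1 alpha signal is at least 2 or at most -2, so actives lie on both sides; inactive = the rest.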 Many of the other results were omitted from the sample, so actives are more common in it than they were.

assay: Components of the Cytosolic LPS Sensing Pathway: Gene Identification via Genome-wide siRNA Screen; settings: RAW264.7 macrophages, IL-1a HTRF, actives lie on both sides, screened at 100 nM (by protocol), cells primed 5 h with Pam3CSK4 first;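 note: robust z of the log signal after scaling to non-targeting control siRNA wells of the plate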
Method in brief: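 Read-out: IL-1a HTRF on supernatant, divided by plate negative-control median ×100, log-transformed and converted to robust z-score. Cells were RAW264.7 given 100 nM siRNA, Pam3CSK4-primed 5 hours, then LipidA-transfected 24 hour.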

Sequence | z-score
GGAACUUUAUGUCUCCUACTT against Lrrc56 | -0.988 (inactive)
GCUAAGAUUCCUUCCAGUATT against Adm2 | 0.98 (inactive)
CCUAUUCUUAACACCCUUGTT against Tfr2 | 0.891 (inactive)
GCAAUCGAGCUGAAACUAGTT against Hat1 | 0.721 (inactive)
UGGCUGAUAUGAAGGUCUGTT against Krtap31-2 | 0.154 (inactive)
GGAAAGUGAUGUCACAAAATT against G3bp1 | 1.31 (inactive)
GCUGUUCUGCAAAACUGGATT against Rbpms | -1.36 (inactive)
GCUCCAACUACAUUGACUATT against Olfr1410 | -0.396 (inactive)
GCUGAUCAUCCGUUUCACUTT against Hdc | -0.227 (inactive)
GGAAAAAAGAUGAAUUGCCTT against Cbx8 | 1.63 (inactive)
GGCCUUAGAAUUUGAUUCUTT against Slc30a8 | 0.814 (inactive)
GGGAGCAAAAGCUUUACUUTT against Prl3c1 | 2.25 (active)
CGCGGUGGAGCUUCGAGAATT against Nrtn | 0.374 (inactive)
CGGUGGUCACUGUGAAAUGTT against Nr1h5 | 0.0152 (inactive)
GGAUCUCAAUGUUCACUUGTT against Bpifb2 | -0.817 (inactive)
GGCAAAAUGAAGAAGCUGATT against Hdac6 | -1.3 (inactive)
GGCUACUGUAAGAUUUCUATT against Mgat4f | 1.98 (inactive)
GGCCCUAGAUAUUGAUUUUTT against Rbp2 | -0.338 (inactive)
GGAUAACCCUCAGAAGUCCTT against Was | 0.664 (inactive)
GGUUCGAUGUCCAGUCACUTT against Ppp2ca | -1.41 (inactive)
GGCUAAAGAAUAAAGAUCCTT against Cadm2 | 1.66 (inactive)
CCUAUGAGUCUUACGUGAATT against Cyp4x1 | 0.693 (inactive)

Sequence | z-score
GCUCCUGUGAUUGAUGCAGTT against Dync1h1 | 0.528 (inactive)
GGUGCUACUCCAGAUUGACTT against Tbc1d13 | 0.63 (inactive)
GGCCCAUCCCACAAUGAUATT against Atg9b | -0.998 (inactive)
GGCUGAAAUAAAACAAGAATT against Use1 | -0.778 (inactive)
GGUGGACUUGUACCUCUUCTT against Tnks | -0.0808 (inactive)
GGUCAUAGCAUCUACGGCUTT against Gm4793 | -0.11 (inactive)
GCCAGACAAGCCUCAUUGATT against Ncapd2 | -2.2 (active)
GGACAUGACAUUUUUACGCTT against Cyp4f16 | -1.26 (inactive)
GAUGCACACGUGGGAAGACTT against Cdpf1 | 2.25 (active)
GCAAAACCAUUUCGAAACATT against Slc41a3 | 0.363 (inactive)
GCAAUUUGCUCAUCUCUAATT against Dcc | 1.89 (inactive)
CCUCUCUACAUCCACUACUTT against Pogz | 3 (active)
GGGAUAACCAGUGAAUUUATT against Pcdhb15 | 2.23 (active)
GGACAGUGGAAGGAAUCCATT against 2310033P09Rik | -2.91 (active)
GGCUCUCAACUAAAGCAGCTT against Snu13 | -1.18 (inactive)
GAAUAUGUGGCUCUGGGUCTT against G6pc3 | -0.414 (inactive)
GCCUCACAGAUUGAUAAUATT against Akt3 | -1.23 (inactive)
GCAUCAUCACCACCAUCACTT against Pou3f3 | -0.598 (inactive)
GCUUGAUAGGGAACUUAAUTT against Olfr805 | -1.57 (inactive)
GCAUCAGUAGAAACCCACATT against Tmigd3 | 0.872 (inactive)
CCCUAACUUAAUAAAACCUTT against Triobp | -2.41 (active)
GGUUCUGUCUUUUACUUUCTT against Olfr1496 | 0.232 (inactive)

Sequence | z-score
GGAGGUGAAAGGCAAAACUTT against Poldip2 | -0.122 (inactive)
CCGAUUUUUACUUUUAGCUTT against Slc16a7 | 1.86 (inactive)
GGGAGUUAUAUUAGUCUAUTT against Rab18 | 0.436 (inactive)
GAGCUUCUAAUUCACCCUATT against Abcc6 | 0.181 (inactive)
GGAAGGAACUCAAGAAGACTT against Ifrd1 | 2.13 (active)
GGAAACAGCAUCAUCAUGUTT against Snrpg | -2.28 (active)
GGUACGAGUGAUCGUACUUTT against 5330438I03Rik | 0.54 (inactive)
CGUUCAUAUAGAGAACUGUTT against Naip1 | 0.699 (inactive)
GGGUUCACGAAAGAGUAAATT against Clcn5 | -1.21 (inactive)
GCACUAGAAGUGUCUUUUCTT against Cdhr1 | 2.17 (active)
GGUACUUUCGGACUCAGUUTT against Ipp | -0.0605 (inactive)
GCUUCACGAUUAAAACUAATT against Ltb4r1 | 0 (inactive)
GGUGUUUCAUAUGGUUACUTT against Psma3 | -0.94 (inactive)
GGUUAACUCCUUUUCUAGATT against Ints13 | -0.52 (inactive)
GGAGCUAUAUUCUCACCCATT against Ptpn1 | -2.06 (active)
GCUGUCCUACUGAGCUUGCTT against Gdpgp1 | -0.0224 (inactive)
CCCAGGUCCUACCUUCUUUTT against Ppcdc | -2.1 (active)
GGGCCAAGAGCUUCUUUGATT against Ahr | -1.46 (inactive)
GGCACAUAUGAGGACUACCTT against Myl6b | 0.786 (inactive)
GGACUUUCUGAGUAAGAAUTT against Coa8 | -0.873 (inactive)
GCGGAUCUGCUUUUUGCACTT against Ttc14 | -0.105 (inactive)
GGGAAGAUCUUCAGGAAAATT against Cbr3 | 1.1 (inactive)

Sequence | z-score
GGCAGACUCUGCCUACUUATT against Utf1 | 1.01 (inactive)
GGAUGCUGAAGUAAUAGUGTT against Tbc1d15 | 0.0714 (inactive)
GGGCAUAGAUUAGUCUUUATT against Ing2 | 1.01 (inactive)
GAAAAUGGUCACUACUGAGTT against S100a8 | -0.0863 (inactive)
GGAACUUACAUGAAUUCCATT against Slco1a4 | -0.229 (inactive)
CCUCGUUAUCCUCAUGGGATT against Alppl2 | 0.649 (inactive)
UCAACAGGGCUGAUAUCCCTT against Acsl5 | -1.61 (inactive)
GGACAAUUCCAGUCAAUAATT against Ccdc115 | -1.01 (inactive)
CCAUAUCUCAUGAGGAAGGTT against Olfr1368 | 1.53 (inactive)
GCGGCAAGAUUAAUAAGUCTT against Mpzl1 | 0.798 (inactive)
GGCUCCUGUGCAUAUCUAATT against Olfr116 | -0.449 (inactive)
GGUUUUCCUGUUCAAUUCUTT against Olfr586 | 2.4 (active)
GCUCAACUUACGUUCACUCTT against Vps72 | -2.53 (active)
CGACCAGCCAUGGUACAAATT against Ptprd | -0.83 (inactive)
GCCAAGGUUAUCAUGAAUGTT against F13a1 | -0.141 (inactive)
GGAGAGUAAAACCAAUACATT against Fam76a | -0.0433 (inactive)
GGAAGUCAUUAUGUGAUCCTT against Nfyb | -0.404 (inactive)
GGCAUUUAUUAUCAGGCUGTT against Pes1 | 0.665 (inactive)
GCAGAUCAUUCCCGUGUUGTT against P2ry14 | 0.565 (inactive)
GGGAGUUUUUAUAUGGUUUTT against Ybey | 1.27 (inactive)
CCAUGCUUCCCUUCAACAUTT against Adcy2 | 2.64 (active)
GGUCCUACUUGUUCAUUGATT against Il1rl1 | -0.802 (inactive)

Sequence | z-score
GGCUCUUUGUUCAGUUUUUTT against Fxyd3 | 2.52 (active)
GCAGAUGAUACCUGGGCAATT against Mtmr14 | 2.68 (active)
GGACAUGAACCUCUUCAAATT against Fads2 | 0.632 (inactive)
GGGAUCCUCUUGACAUUCCTT against Epdr1 | 3.87 (active)
GGAUGAAUUCAUUGAAGAATT against Btk | 0.321 (inactive)
GGCAGGAAAUUCAUUUUAATT against Zfy2 | -1.43 (inactive)
GGUUUUCUCGCUCAGACCATT against Wt1 | 0.352 (inactive)
GCCAUUAAGGAAAUGUUCUTT against Olfr426 | -0.969 (inactive)
GCGGCAUCUACUUAAUAUGTT against Acer2 | 2.12 (active)
GGGUUCAAAACUAUGGAUATT against Stk26 | 0.575 (inactive)
GGGAAUAAUGUCUAGUUUGTT against Fam126a | 0.215 (inactive)
GCACAGGUCUAAUUCGUCUTT against Grik1 | -2.78 (active)
GUGGACUUUUAGCAAUCAGTT against Olfr98 | -1.55 (inactive)
CGUUGAACUAGCAGUGGACTT against Arel1 | 0.304 (inactive)
CGUUAACUCUCGGACGAUCTT against Fitm1 | 0.576 (inactive)
GGACCUUGGGCAGAUUCAATT against Atp10d | 0.54 (inactive)
GGAUCUCUUUGUUAAUGGUTT against Mall | 0.715 (inactive)
GGUUUGGCAAACAUUUCAUTT against Akr1c20 | 2.02 (active)
GCUAAUGACACCACUUUUGTT against Aldh9a1 | -0.379 (inactive)
GGUCAGAGAAAUGAUGUCUTT against Osbpl11 | -1.77 (inactive)
